# Results filed as inconclusive are left out. Active and inactive are the calls of the source. Calls come from the whole dose curve; as a rule, active = well fitted cell-killing curve with a large enough effect; inconclusive = small, poorly fitted or top-dose-only effect, or effect the other way; inactive = flat fitted curve, though single readings scatter. Non-standard residues stand in square brackets, D forms with d. Residues, ends and D or L forms follow the SMILES beside them. *: point of attachment. Nva = CCC[C@H](N)C(=O)O; Cbz = O=C(OCc1ccccc1)*
# Experiment: qHTS of pediatric cancer cell lines to identify multiple opportunities for drug repurposing: Confirmatory screen for Rh18 cells (AID 1347125); note: nearly all actives have a fitted effect of over 55% in size
# Settings: Rh18 rhabdomyosarcoma cells, viability; series mostly up to 45.9 µM
# In short: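 Viability after 48 h compound treatment at 37C, 500-1,000 cells/well, read as ATP luminescence with CellTiter-Glo. Primary screens used 11-point (MIPE, 0.78 nM-46 µM) or 8-point (NPC, 0.59 nM-46 µM) final concentrations; follow-up screens used 11-point dilutions.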
# Potency is the fitted concentration of half-maximal effect.
row,SMILES,Potency
1,Cn1cc(CNCC2CCN(c3ncc(C(=O)NO)cn3)CC2)c2ccccc21,0.131 µM (active)
2,Cn1cnc(=N)c2[nH]cnc21,inactive
3,N#Cc1c(NC(=O)c2cccc3ccccc23)sc2c1CCCC2,inactive
4,COC(=O)C1C2CC3c4[nH]c5cc(OC)ccc5c4CCN3CC2CC(OC(=O)c2cc(OC)c(OC)c(OC)c2)C1OC (configuration not stated),16.5 µM (active)
5,CC(=O)N1CCN(c2ccc(OCc3nn(C)c(C)c3-c3cccc4c(CCCOc5cccc6ccccc56)c(C(=O)O)n(Cc5cccnc5)c34)cc2)CC1,inactive
6,O=C(NC1CC1)c1cccc(-c2ccc3c(NC(=O)C4CC4)n[nH]c3c2)c1,inactive
7,CC(C)(N)c1ccc(-c2nc3ccccc3nc2-c2ccccc2)cc1,1.65 µM (active)
8,CC(=O)O[C@@]12CO[C@H]1C[C@H](O)[C@@]1(C)C(=O)[C@H](O)C3=C(C)[C@@H](OC(=O)C(O)[C@@H](NC(=O)OC(C)(C)C)c4ccccc4)C[C@@](O)([C@@H](OC(=O)c4ccccc4)[C@@H]21)C3(C)C (some centres not stated),inactive
9,CNC(=O)c1ccc(Nc2cc(Nc3ccccc3S(=O)(=O)C(C)C)c3cc[nH]c3n2)nc1,18.5 µM (active)
10,C#CCC(Cc1cnc2nc(N)nc(N)c2n1)c1ccc(C(=O)N[C@@H](CCC(=O)O)C(=O)O)cc1 (some centres not stated),inactive
11,O=C(O)C[C@H](O)C[C@H](O)C=Cc1c(C2CC2)nc2ccccc2c1-c1ccc(F)cc1,3.69 µM (active)
12,COc1cccc2c1C(=O)c1c(O)c3c(c(O)c1C2=O)C[C@@](O)(C(=O)CO)C[C@@H]3O[C@H]1C[C@H](N)[C@H](OC2CCCCO2)[C@H](C)O1 (some centres not stated),18.5 µM (active)
13,Cc1nc(NC(=O)N2CCC[C@@H]2C(N)=O)sc1-c1ccnc(C(C)(C)C(F)(F)F)c1,2.93 µM (active)
14,CC(C)(O)Cn1c(NC(=O)c2ccc(-c3cn[nH]c3)s2)nc2cc(CN3CCOCC3)ccc21,1.31 µM (active)
15,N#Cc1c(C2CCNCC2)cc(-c2c(O)cccc2OCC2CC2)nc1N,inactive
16,CC(=O)ON=C1C(c2c(O)[nH]c3cc(Br)ccc23)=Nc2ccccc21,13.1 µM (active)

row,SMILES,Potency
1,CC(=O)SCC(Cc1ccccc1)C(=O)NCC(=O)OCc1ccccc1 (configuration not stated),inactive
2,COc1cc(OC)c(C=CS(=O)(=O)Cc2ccc(OC)c(NCC(=O)O)c2)c(OC)c1,inactive
3,C[C@H](NCc1ccc2c(c1)nc(NC(=O)c1ccc(-c3cn[nH]c3)s1)n2CCc1ccccc1)C(C)(C)C,3.29 µM (active)
4,Cn1cc(-c2cnn3c(N)c(Br)c([C@H]4CCCNC4)nc23)cn1,inactive
5,CC(C(C)N1CC(=O)NC(=O)C1)N1CC(=O)NC(=O)C1 (configuration not stated),inactive
6,CS(=O)(=O)N1CCc2c(-c3cnc(N)nc3)nc(N3CCOCC3)nc21,1.85 µM (active)
7,CCC[C@@H](C=O)NC(=O)[C@H](CC(C)C)NC(=O)[C@H](CC(C)C)NC(=O)OCc1ccccc1 (Cbz-Leu-Leu-[Nva]-aldehyde),3.69 µM (active)
8,CS[C@H]1SC[C@@H]2C(=O)N(C)[C@H](C(C)C)C(=O)OC[C@H](NC(=O)c3cnc4ccccc4n3)C(=O)N[C@H](C)C(=O)N(C)[C@@H]1C(=O)N(C)[C@H](C(C)C)C(=O)OC[C@H](NC(=O)c1cnc3ccccc3n1)C(=O)N[C@H](C)C(=O)N2C,inactive
9,COC1=C2C[C@@H](C)C[C@H](OC)[C@@H](O)[C@@H](C)C=C(C)[C@H](OC(N)=O)[C@@H](OC)C=CC=C(C)C(=O)NC(=CC1=O)C2=O,2.08 µM (active)
10,CC(=O)[C@]1(O)Cc2c(O)c3c(c(O)c2[C@@H](O[C@H]2C[C@H](N)[C@@H](O)[C@H](C)O2)C1)C(=O)c1ccccc1C3=O,6.57 µM (active)
11,Cc1ccc([N+](=O)[O-])cc1S(=O)(=O)N(C)N=Cc1cnc2ccc(Br)cn12,1.31 µM (active)
12,COC(=O)C=CC(=O)OC,14.7 µM (active)
13,C=Cc1c(C)c2cc3nc(cc4[nH]c(cc5nc(cc1[nH]2)C(C)=C5CCC(=O)O)c(CCC(=O)OC)c4C)[C@@]1(C)C3=CC=C(C(=O)OC)[C@H]1C(=O)OC,inactive
14,C=CC(=O)N1CCc2ccc(-n3c(=O)ccc4cnc5ccc(-c6cnn(C)c6)cc5c43)cc21,inactive
15,NS(=O)(=O)OC[C@@H]1C[C@@H](n2ccc3c(N[C@H]4CCc5ccccc54)ncnc32)C[C@H]1O,inactive
16,Cc1cc(Nc2ncc3c(n2)N(C)C(=O)N(c2cc(NC(=O)c4cccc(C(F)(F)F)c4)ccc2C)C3)n(C)n1,0.737 µM (active)

# From PubChem BioAssay (NCATS)
